# tim10-1 inh = growth inhibitors of tim10-1 mutant yeast | S. cerevisiae tim10-1 ts strain growth, BacTiter-Glo, 24 h | inhibition, % at 20 µM | 330,000 compounds, 2.2% hits;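 active = inhibition of at least 40%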;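 also: mutant grown at 25 °C; 0% = DMSO wells with yeast and 100% = wells holding no yeast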
# PfHsp90 yeast 2 = inhibits growth of yeast expressing Plasmodium falciparum Hsp90; S. cerevisiae expressing PfHsp90, BacTiter-Glo ATP, 48 h; yeast lacking PDR1 and PDR3 efflux regulators; inhibition, % at 9.4 µM; 310,000 compounds, 0.32% hits; AID 504621;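 active = every replicate shows inhibition above about 80%, whatever the replicate mean, limit read from the data; inconclusive = mean inhibition reaches the set limit but some replicate falls short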;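 also: 0% = DMSO neutral controls and 100% = 20 µM radicicol positive controls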
# SKKanGAS inh = blocks kanamycin growth of S. pyogenes SKKanGAS strain; inhibition, % at 7.5 µM; BacTiter-Glo, 6 h; 300,000 compounds, 1.3% hits;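 active = mean replicate score, as percent of positive control median, at least 50; inconclusive = mean below 50 but one replicate at or above 50; inactive = mean and every replicate below 50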;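 also: strain carries kanamycin resistance gene driven by streptokinase promoter and grows in 40 µg/ml kanamycin; loss of luminescence reflects streptokinase promoter inhibition or plain growth inhibition; 0% = median of DMSO wells and 100% = positive control at its reference dose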
# Calb FLC = C. albicans growth modulation with fluconazole. 300,000 compounds, 0.57% hits. growth inhibition, % (no concentration beside the values). C. albicans CaCi-2 (fluconazole-resistant clinical isolate) + fluconazole, Alamar Blue growth, 48 h;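 active = growth inhibition above about 58% in most replicates, limit read from the data, passing the limit was not always enough; inconclusive = exactly half the replicates above a set limit; inactive = most replicates below a set limit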;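 also: all wells also contain fluconazole at 8 µg/ml as a sub-toxic cotreatment; 0% = median of DMSO wells and 100% = median of geldanamycin control wells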
# TIM10 inh = growth inhibitors of TIM10 yeast strain. S. cerevisiae TIM10 strain growth, BacTiter-Glo luminescence, 24 h. 330,000 compounds, 1.4% hits. inhibition, % at 10 µM;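 active = inhibition of 40% or more at the single tested concentration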;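 also: wild-type TIM10 isogenic control strain grown at permissive 25 °C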
# tim23-1 inh = tim23-1 yeast growth inhibition | 330,000 compounds, 1.3% hits | AID 463212 | S. cerevisiae tim23-1 growth, BacTiter-Glo luminescence, 24 h | inhibition, % at 20 µM;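 active = growth inhibition of the mutant yeast at or above 50%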;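 also: temperature-sensitive mutant grown at 25 °C; plate controls were DMSO-treated mutant yeast for no effect and medium wells lacking yeast for full effect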
# Active calls of the source: *; ? = inconclusive; · = no result shown. A selection: hits, their analogues and other compounds. The true share with any hit is near 4.7%.
SMILES,tim10-1 inh,PfHsp90 yeast 2,SKKanGAS inh,Calb FLC,TIM10 inh,tim23-1 inh
CC1CCN(C(=O)Cn2c3ccccc3c3nc4n(c(=O)c32)CCS4)CC1,16,4,13,91*,11,16
C/C(=N\NC(=O)c1cc2ccccc2cc1O)c1ccc2c(c1)OCO2,-9,5,81*,-13,12,-1
CC(CC(=O)OCC(=O)Nc1ccc2[nH]c(=O)[nH]c2c1)c1ccccc1 (stereo unspecified),-15,-30,·,·,-28,-29
CC(C)C(C(=O)Nc1ccncc1)c1ccc(Cl)cc1 (stereo unspecified),25,-9,-3,16,12,27
FC(F)(F)c1ccc(C2[C@H]3CN(Cc4cccnc4)[C@H](c4ccccc4)C34CC2(c2cccnc2)C4)cc1 (stereo partly specified),22,-1,53*,13,22,18
O=c1c(F)cn(C2CCCO2)c(=O)n1Cc1c(F)cccc1Cl (stereo unspecified),27,-15,2,107*,1,9
CCN(C(=O)c1ccc2c(SCC(=O)O)c3c(nc2c1)CCC3)c1cc(Cl)ccc1OC,16,-18,-3,-2,24,14
O=C(Nc1ccc(Cl)cc1)c1cc2c(cc1O)[nH]c1ccccc12,8,6,100*,-3,15,7
CC(C)(C)c1ccc(NC(=O)COC(=O)c2ccc(NS(=O)(=O)c3ccc(F)c(F)c3)cc2)cc1,5,1,54*,48,-2,14
O=S(=O)(Nc1ccc(-n2cccc2)cc1)c1ccc(F)cc1,17,-42,-3,7,16,27
Cc1nn(-c2ccc(N3CCOCC3)nn2)c(C)c1CCC(=O)NCc1ccccc1,22,-2,-3,11,-1,5
Cc1ccc(NC(=O)NC2CCCCCCC2)c(C)c1,-5,4,·,112*,14,10
CCCCCCSc1nnc2[nH]c(=O)cc(N)n12,6,16,3,94*,-4,6
Cc1cc(C)cc(NC(=S)NCCSc2ccc(Cl)cc2)c1,30,-49,50*,-22,27,24
CC(=O)Nc1cccc(C(=O)OCC(=O)Nc2ccc(Cl)cn2)c1,-17,14,-8,-6,-17,-2
Cc1cccc(CN2CCC(Oc3ccc(C(=O)N4CCCCC4)cc3)CC2)c1,17,9,-10,3,13,8
CCOC(=O)C1CCN(C(=O)COC(=O)/C=C/c2cccc(OC)c2OC)CC1,16,7,·,·,8,20
O=C(NC(=S)NNC(=O)c1cnccn1)c1ccc(Cl)cc1,-17,71,40,94*,-29,14
COc1cccc(OCC(O)CN2CCC(CN3C(=O)c4cccc5cccc(c45)C3=O)CC2)c1 (stereo unspecified),27,-30,2,2,-2,12
CCOC(=O)C1CCCN(c2cc(C)nc3cc(-c4ccc(F)cc4)nn23)C1 (stereo unspecified),20,-8,7,104*,23,46
CCN(Cc1ccccc1)c1ccc(/C=N/N=C(N)N)cc1,-53,7,1,60,-47,44
NC(=O)c1cc(C(=O)Cc2ccccc2)c[nH]1,1,-6,92*,-3,-9,3
CC(C)(C)c1csc(NC(=O)c2cccnc2)n1,-9,-1,-5,-23,1,9
O=C(Cn1cnc2c(nnn2Cc2ccc(F)cc2)c1=O)NC1CCCC1,18,3,·,100*,-6,-9
Cc1ccc(NC(=S)Nn2cnnc2)c(C)c1,6,-6,-2,82*,1,4
SMILES,tim10-1 inh,PfHsp90 yeast 2,SKKanGAS inh,Calb FLC,TIM10 inh,tim23-1 inh
Cn1cnc([N+](=O)[O-])c1S(=O)(=O)c1cccc(Cl)c1,15,15,5,6,18,29
CC[C@@H](C)[C@H](CN[C@H](CNC)C(C)C)NC[C@@H](C)c1ccc(CC(C)C)cc1,15,9,64*,15,14,2
O=C(NNS(=O)(=O)c1ccc(Br)cc1)c1csnn1,-9,-1,·,·,6,8
Cc1cc(C(=O)N/N=C/c2ccc([N+](=O)[O-])cc2)c2ccccc2n1,19,-26,-1,-1,-1,4
Cc1nn(C)c(C(=O)Sc2ccccc2)c1[N+](=O)[O-],5,7,-2,2,22,34
COc1ccc2cc(C(=O)/C=C/c3cc(OC)c(O)c(OC)c3)ccc2c1,35,9,69*,14,9,30
CCC1(C)Cc2ccccc2-c2nc(-c3ccccc3)oc(=O)c21 (stereo unspecified),15,·,54*,2,4,3
Cc1ccc(S(=O)(=O)NN=C2CC3CCC2(C)C3(C)C)cc1 (stereo unspecified),·,-6,·,·,·,·
COc1ccc(CNCc2c(O)c(Cl)cc3c(C)c(C)c(=O)oc23)c(OC)c1,19,10,2,2,-3,17
CC(/C=C1\SC(=S)N(c2ccc(C(=O)O)cc2)C1=O)=C\c1ccccc1,17,-50,116*,20,9,18
Cc1cccc(Cn2c(O)c(N=NC(=S)Nc3ccccc3F)c3ccccc32)c1,24,-15,38,114*,6,0
O=C(O)CN1C(=O)/C(=C\c2cc(Br)ccc2OCc2ccc(Cl)cc2)SC1=S,·,25,94*,0,·,·
CCN(C(=O)COC(=O)/C(C#N)=C/c1ccc(OC)cc1)C1CCS(=O)(=O)C1 (stereo unspecified),-2,10,-2,4,2,4
Cc1[nH]n(-c2ccccc2)c(=O)c1C(c1ccccc1C(=O)O)c1c(C)[nH]n(-c2ccccc2)c1=O,-6,3,-1,9,6,9
COc1cc(Br)c(/C=C/c2ccc3cccc(O)c3n2)cc1OC,26,-9,85*,-2,12,6
O=C(O)CCCCCn1c(O)c(C=C2N=c3ccccc3=N2)sc1=S,6,1,2,83*,10,5
O=C1NC(=O)C(c2ccccc2)(C2CCCC2)N1 (stereo unspecified),·,4,·,·,·,·
O=C(/C(=C/O)N=Nc1cccc(C(F)(F)F)c1)c1ccccc1,24,108*,-3,?,28,29
CCOc1ccc(NC(=O)NNC(=O)c2ccc3ccccc3c2O)cc1,-77,-1,8,85*,-23,-1
c1ccc(-c2csc3ncnc(N4CCOCC4)c23)cc1,20,-13,-2,6,30,18
O=C(Nc1ccccc1F)NC1CCCCCCC1,23,7,50*,-11,12,29
Cc1ccc(N/N=C(\Cc2nc3ccccc3[nH]2)c2ccccc2)cc1,·,-35,·,·,·,·
